Test results reported in PubChem BioAssay (EPA / NIEHS).
Where a structure was tested more than once in an assay, its records may differ in their call. Active and inactive are the calls of the source. Rule for the calls: active = hit-call score of the fitted dose curve at least 0.9, where 1 is the maximum; inactive = score below 0.9.

Key:
[1] = read-out: Vascular endothelial growth factor receptor 2 (Homo sapiens) (UniProt P35968); assay: BSK_4H_VEGFRII: BioMAP Diversity Plus: 4H Assay for Vascular endothelial growth factor receptor 2 (VEGFR2) Biomarker Activity (AID 2283031); settings: primary human endothelial cells (HUVEC); actives raise or lower the signal;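 for AC50: cell-surface VEGFR2 protein level quantified by ELISA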
Procedure, shortened: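 Primary human umbilical vein endothelial cells (4H system), 24 h exposure; cell-surface VEGFR2 measured by ELISA. Bidirectional fitting versus DMSO; cytotoxicity checked in parallel by SRB total-protein staining.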

[2] = read-out: Human Leukocyte Antigen - DR isotype (HLADR), HLA-DRA (gene 3122); assay: BSK_BE3C_HLADR: BioMAP Diversity Plus: BE3C Assay for Human Leukocyte Antigen - DR isotype (HLADR) Biomarker Activity (AID 2283032); settings: primary human bronchial epithelial cells; actives raise or lower the signal
Procedure, shortened: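 ELISA read-out of HLA-DR on human lung bronchial epithelial primary cells, measured 24 h post-dosing. Both increases and decreases were scored relative to DMSO vehicle.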

[3] = read-out: Vascular cell adhesion molecule 1 (VCAM1), VCAM1 (gene 7412); assay: BSK_4H_VCAM1: BioMAP Diversity Plus: 4H Assay for Vascular cell adhesion molecule 1 (VCAM1) Biomarker Activity (AID 2283033); settings: primary human endothelial cells (HUVEC); actives raise or lower the signal
Procedure, shortened: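 ELISA read-out of VCAM-1 on human umbilical vein endothelium 24 hours after chemical dosing; gain or loss of signal was fitted relative to DMSO, with sulforhodamine B staining of parallel cultures flagging overt cytotoxicity.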

[4] = read-out: Interferon-gamma inducible Protein 10 (IP10), CXCL10 (gene 3627); assay: BSK_BE3C_IP10: BioMAP Diversity Plus: BE3C Assay for Interferon-gamma inducible Protein 10 (IP10) Biomarker Activity (AID 2283034); settings: primary human bronchial epithelial cells; actives raise or lower the signal
Procedure, shortened: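 Chemical is dosed onto human lung bronchial epithelial primary cells, cultures are incubated 24 h, and IP-10 is then quantified by ELISA. Gain or loss of signal is fitted in both directions relative to DMSO.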

[5] = read-out: Monokine induced gamma interferon (MIG), CXCL9 (gene 4283); assay: BSK_BE3C_MIG: BioMAP Diversity Plus: BE3C Assay for Monokine induced gamma interferon (MIG) Biomarker Activity (AID 2283035); settings: primary human bronchial epithelial cells; actives raise or lower the signal
Procedure, shortened: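 Primary human bronchial epithelial cells treated for 24 h; MIG levels measured by ELISA, fitted bidirectionally versus DMSO. Parallel SRB total-protein staining assessed cytotoxicity.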

[6] = read-out: Transforming growth factor beta 1 (TGFb1), TGFB1 (gene 7040); assay: BSK_BE3C_TGFb1: BioMAP Diversity Plus: BE3C Assay for Transforming growth factor beta 1 (TGFb1) Biomarker Activity (AID 2283036); settings: primary human bronchial epithelial cells; actives raise or lower the signal
Procedure, shortened: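 Primary human lung bronchial epithelial cells; compound exposure 24 h; TGF-b1 by ELISA; bidirectional fit, DMSO baseline. Parallel SRB total-protein staining for cytotoxicity.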

[7] = read-out: Plasminogen activator inhibitor-1 (PAI1), SERPINE1 (gene 5054); assay: BSK_BE3C_PAI1: BioMAP Diversity Plus: BE3C Assay for Plasminogen activator inhibitor-1 (PAI1) Biomarker Activity (AID 2283037); settings: primary human bronchial epithelial cells; actives raise or lower the signal
Procedure, shortened: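 Primary human lung bronchial epithelial cells; chemical dosing; 24 h; PAI-1 measured by ELISA; bidirectional fit referenced to DMSO as negative control.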

[8] = read-out: urokinase plasminogen activator (uPA), PLAU (gene 5328); assay: BSK_BE3C_uPA: BioMAP Diversity Plus: BE3C Assay for urokinase plasminogen activator (uPA) Biomarker Activity (AID 2283038); settings: primary human bronchial epithelial cells; actives raise or lower the signal
Procedure, shortened: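 Primary human bronchial epithelial cells, uPA measured by ELISA 24 h after dosing. Bidirectional change relative to DMSO; cytotoxicity checked in parallel cultures by sulforhodamine B total-protein staining.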

[9] = read-out: Urokinase-type plasminogen activator receptor (uPAR), PLAUR (gene 5329); assay: BSK_BE3C_uPAR: BioMAP Diversity Plus: BE3C Assay for Urokinase-type plasminogen activator receptor (uPAR) Biomarker Activity (AID 2283039); settings: primary human bronchial epithelial cells; actives raise or lower the signal
Procedure, shortened: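 Human bronchial epithelial primary cells; chemical exposure 24 h; uPAR by ELISA; bidirectional fit vs DMSO control.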

[10] = read-out: Urokinase-type plasminogen activator receptor (uPAR), PLAUR (gene 5329); assay: BSK_4H_uPAR: BioMAP Diversity Plus: 4H Assay for Urokinase-type plasminogen activator receptor (uPAR) Biomarker Activity (AID 2283030); settings: primary human endothelial cells (HUVEC); actives raise or lower the signal
Procedure, shortened: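 Human umbilical vein endothelial cells in the 4H system, 24 h after chemical dosing. Cell-surface uPAR measured by ELISA, fitted in both directions versus DMSO; cytotoxicity checked by SRB total protein in parallel cultures.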

Measured: AC50

CCN(CC)C(=S)SSC(=S)N(CC)CC
active: [1] 26.8 µM | [2] 8.96 µM | [3] 32.4 µM | [4] 25.5 µM | [5] 32.3 µM | [6] 17.9 µM | [7] 27.9 µM | [8] 18.7 µM | [9] 22.6 µM

NC(=O)N(O)[C@@H]1COc2cc(OCc3ccccc3)ccc21
not listed: [10]
inactive: all other assays above

CC[C@H](C)C(=O)O[C@H]1C[C@H](O)C=C2C=C[C@H](C)[C@H](CC[C@@H](O)C[C@@H](O)CC(=O)O)[C@H]21
not listed: [10]
inactive: all other assays above

FC(F)C(F)(F)COCC1CO1 (centres undefined)
inactive: [1] | [2] | [3] | [4] | [8] | [9]
active: [2] 45.8 µM

CCc1cccc(CC)c1N
not listed: [5] | [7]
inactive: all other assays above

OC[C@H]1O[C@@](CO)(O[C@H]2O[C@H](CO)[C@@H](O)[C@H](O)[C@H]2O)[C@@H](O)[C@@H]1O
not listed: [5] | [7]
inactive: all other assays above

CCCC(CCC)C(=O)O
not listed: [5] | [7]
inactive: all other assays above

Cc1nc(-c2ccccn2)ncc1C(=O)Nn1cc(C)c2cc(F)ccc21
not listed: [5]
inactive: all other assays above

NC(=O)NN=Cc1ccc([N+](=O)[O-])o1
active: [8] 7.99 µM
not listed: [5] | [7] | [10]
inactive: all other assays above

O=C(O)c1cccc(C[C@@H]2COc3ccc(OCc4nc5cc(F)ccc5s4)cc3[C@@H]2O)c1
not listed: [5] | [10]
inactive: all other assays above

Nc1ccn([C@@H]2O[C@H](CO)[C@@H](O)[C@@H]2O)c(=O)n1
not listed: [7] | [10]
inactive: all other assays above

FC(F)(F)COC(OCC(F)(F)F)OCC(F)(F)F
not listed: [5] | [6] | [10]
inactive: all other assays above

OCCOCCOCCO
not listed: [5] | [10]
inactive: all other assays above

O=C(O)c1cccc(C(=O)O)c1
not listed: [7] | [10]
inactive: all other assays above

O=C(NO)C1(NS(=O)(=O)c2ccc(Oc3ccc(F)cc3)cc2)CCOCC1
not listed: [5] | [7] | [10]
inactive: all other assays above

C[C@]12C=CC(=O)C=C1CC[C@H]1[C@@H]3C[C@@H](O)[C@](O)(C(=O)CO)[C@@]3(C)C[C@H](O)[C@@]12F
not listed: [5] | [7] | [10]
inactive: all other assays above

OCCC(F)(F)C(F)(F)C(F)(F)C(F)(F)F
not listed: [6] | [7] | [10]
inactive: all other assays above

O=S(=O)(O)CCC(F)(F)C(F)(F)C(F)(F)C(F)(F)C(F)(F)C(F)(F)F
not listed: [6] | [7] | [10]
inactive: all other assays above

COCc1nnc(-c2ccc[n+]([O-])c2)n1-c1c(Cl)c(Cl)cc2[nH]c(=O)c(=O)[nH]c12
not listed: [7] | [10]
inactive: all other assays above

CCCc1ccccc1
not listed: [5] | [7] | [10]
inactive: all other assays above

C=CCc1cc(S(=O)(=O)c2ccc(O)c(CC=C)c2)ccc1O
active: [1] 20 µM | [2] 8.38 µM | [3] 32.3 µM | [4] 13.4 µM | [6] 10.5 µM | [8] 23.5 µM | [9] 15.4 µM

COc1cc2c(c(OC)c1OC)-c1ccc(OC)c(=O)cc1[C@@H](NC(C)=O)CC2
active: [2] 0.47 µM | [7] 0.148 µM
not listed: [5] | [10]
inactive: all other assays above

Cc1nccn1-c1ccc(Sc2cccc(C3(C(N)=O)CCOCC3)c2)cc1
active: [2] 12.8 µM | [3] 6.37 µM | [4] 20 µM | [8] 14.3 µM | [9] 10.3 µM
inactive: [1] | [5] | [6]

COc1cc(C(C)C)c2c(c1)S(=O)(=O)N(COc1cc(=O)n3cccc(OCCN4CCCCC4)c3n1)C2=O
inactive: [1] | [5] | [6] | [9]
active: [2] 6.88 µM | [3] 5 µM | [4] 7.41 µM | [8] 8.13 µM

CCCCCCCC/C=C\CCCCCCCC(=O)OC[C@@H](O)[C@H]1OC[C@H](O)[C@H]1O
not listed: [10]
inactive: all other assays above

CC(C)c1nnc2ccc(-c3ocnc3-c3cc(F)ccc3F)cn12
not listed: [5] | [7] | [10]
inactive: all other assays above

CCOC(N)=O
not listed: [5] | [7] | [10]
inactive: all other assays above

OC(CCl)CCl
not listed: [7] | [10]
inactive: all other assays above

OC(O)(C(F)C(O)(O)C(F)(F)F)C(F)(F)F
not listed: [6] | [7] | [10]
inactive: all other assays above

C=CN1CCCC1=O
not listed: [7] | [10]
inactive: all other assays above

CCCCC(CC)C(=O)OCCOCCOCCOC(=O)C(CC)CCCC (centres undefined)
not listed: [5] | [10]
inactive: all other assays above

c1ccc2cc3ccccc3cc2c1
not listed: [5] | [7] | [10]
inactive: all other assays above

C[Si](C)(C)C(F)(F)C(F)(F)C(F)(F)F
not listed: [6] | [10]
inactive: all other assays above

CC(C)CC(C)O (centres undefined)
not listed: [7] | [10]
inactive: all other assays above

Cn1c(=O)c2[nH]cnc2n(C)c1=O
not listed: [5] | [7] | [10]
inactive: all other assays above

c1ccc2c(c1)-c1cccc3c1c-2cc1ccccc13
not listed: [7] | [10]
inactive: all other assays above
